# Reference: paper PMC4336329 (PLoS ONE, 2015)
# Hit rate of the full screen: of about 310,000 compounds, about 14,000 (4.5%) showed an effect of 50% or more. The effect is printed as a negative number. The entries come from a sample that favours strong results as a whole.
# Biological target: human ether-à-go-go-related gene (hERG) potassium channel (human, UniProt Q12809)
# Experiment: primary screen, population patch clamp on CHO cells stably expressing hERG; higher = less effect of the substance
# 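Also: peak tail current of the secondary pulse compared with the same well before compound.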
# Sequence of human ether-à-go-go-related gene (hERG) potassium channel (Q12809 whole entry, looked up): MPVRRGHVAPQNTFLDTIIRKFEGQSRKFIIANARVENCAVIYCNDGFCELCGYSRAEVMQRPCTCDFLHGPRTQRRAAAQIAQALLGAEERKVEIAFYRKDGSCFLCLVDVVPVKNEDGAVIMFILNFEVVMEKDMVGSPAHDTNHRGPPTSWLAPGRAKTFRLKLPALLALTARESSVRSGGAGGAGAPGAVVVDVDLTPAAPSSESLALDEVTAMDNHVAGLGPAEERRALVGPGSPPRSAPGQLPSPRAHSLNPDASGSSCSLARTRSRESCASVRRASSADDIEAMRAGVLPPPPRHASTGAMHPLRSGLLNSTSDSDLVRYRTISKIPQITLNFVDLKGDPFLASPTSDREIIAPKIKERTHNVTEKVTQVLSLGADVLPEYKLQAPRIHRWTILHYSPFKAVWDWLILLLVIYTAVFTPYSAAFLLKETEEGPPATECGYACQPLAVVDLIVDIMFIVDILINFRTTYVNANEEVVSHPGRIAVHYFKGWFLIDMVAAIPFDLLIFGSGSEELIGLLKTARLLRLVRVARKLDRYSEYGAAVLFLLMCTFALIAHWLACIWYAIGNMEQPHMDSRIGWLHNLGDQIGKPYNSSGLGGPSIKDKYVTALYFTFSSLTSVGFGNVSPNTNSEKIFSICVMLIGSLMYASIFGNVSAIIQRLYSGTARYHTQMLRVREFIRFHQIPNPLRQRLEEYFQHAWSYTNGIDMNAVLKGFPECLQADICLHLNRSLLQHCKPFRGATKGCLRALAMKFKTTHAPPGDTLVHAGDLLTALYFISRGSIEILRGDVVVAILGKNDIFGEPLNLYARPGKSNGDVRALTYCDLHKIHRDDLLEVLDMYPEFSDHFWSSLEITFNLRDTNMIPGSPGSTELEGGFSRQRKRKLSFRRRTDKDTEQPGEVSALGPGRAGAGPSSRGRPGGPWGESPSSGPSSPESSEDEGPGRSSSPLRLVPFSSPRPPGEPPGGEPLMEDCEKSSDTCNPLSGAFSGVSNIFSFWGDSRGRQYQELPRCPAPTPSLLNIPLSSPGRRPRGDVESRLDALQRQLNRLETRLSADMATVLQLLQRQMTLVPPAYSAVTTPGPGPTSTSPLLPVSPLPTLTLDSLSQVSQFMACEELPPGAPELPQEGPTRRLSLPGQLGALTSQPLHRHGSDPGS
row,Structure (SMILES),"hERG current change (%, negative = inhibition) at 10uM [%]"
1,Cc1ccc(C)n1CCN1CCN(C(=O)CSc2nc3ccccc3nc2N2CCOCC2)CC1,-54.5
2,Cc1ccc(-c2cc(C(=O)Nc3ccccc3C)c3ccccc3n2)o1,9.38
3,COc1ccc(-n2c(SCC(=O)O)nc3sc4c(c3c2=O)CCC4)cc1,18.9
4,COc1cccc(CNC(=O)C2CCC(=O)N(CCc3cccc(F)c3)C2)c1 (stereo not drawn),-13
5,Cc1ccccc1/C=C/C(=O)NCC(=O)N1CCC(N(C)C2CCCCC2C)CC1 (stereo not drawn),-72.1
6,c1ccc2c(N3CCCCC3)nc(N3CCOCC3)nc2c1,-33.7
7,COc1cccc(-c2cc(C(=O)NC3CCCC3)c3ccccc3n2)c1,-36.8
8,CC(C)c1ccccc1NS(=O)(=O)c1cccs1,17.8
9,COCCN1C=C2C(=O)C(C)(OC(=O)C3CCCC3)C(=O)C=C2C=C1c1ccsc1 (stereo not drawn),-6.22
10,CN1C[C@@H]2C[C@@H](C3=Cc4cc(Cl)ccc4OC3)N3CCC[C@@]23C1=O,-32.7
11,Cc1csc(N2CCCC2c2nc3cc(Cl)c(N4CCCCC4)cc3n2CCOCCO)n1 (stereo not drawn),-47.3
12,O=C(OCn1ncc(Br)c(Br)c1=O)c1c(F)cccc1F,14.9
13,CCOC(=O)C1=C(C)N(C)C(=S)NC1c1cc(OC)ccc1OC (stereo not drawn),3.73
14,CCOc1ccccc1NC(=O)C(Sc1nnnn1C)c1ccccc1 (stereo not drawn),-21.2
15,CCNS(=O)(=O)c1ccc(CCC(=O)NCc2ccccn2)cc1,13.5
16,COc1ccc(C(=O)NC2CC2)cc1OC1CCN(Cc2cc(C)cc(C)c2)CC1,-70.2
17,COc1ccc(C(=O)CC(=O)C(=O)Nc2cc(OC)c(OC)c(OC)c2)cc1,8.58
18,Nc1c(Cl)cc(-c2csc(N3CCCC3c3nc4cc(Cl)c(Cl)cc4n3CCOCCO)n2)cc1Cl (stereo not drawn),-0.601
19,COc1ccc(CCNC(=O)CSCc2ccc([N+](=O)[O-])cc2)cc1OC,-37.5
20,CCOC(=O)c1c(-c2ccc(OC)cc2)oc2cc(Br)c(O)cc12,10.4
21,Cc1ccc(NC(=O)/C(=C/c2cccc(Br)c2)NC(=O)c2ccco2)cc1,-28.1
22,CCN(CC)c1ccc(/C=N/O)cc1,18.3
23,COc1ccccc1N(C)S(=O)(=O)c1ccc(C(=O)NC(C)c2ccccc2)cc1 (stereo not drawn),-43.7
24,O=C(NC1CCOC1)c1ccc(OC2CCN(CCc3ccccc3)CC2)cc1 (stereo not drawn),-39.8
